HT1080 IDH1KD tx = qHTS for induction of synthetic lethality in tumor cells producing 2HG: qHTS for the HT-1080-IDH1KD cell line; HT-1080 IDH1 knockdown viability, ATP luminescence, 48 h; Potency, µM (series often up to 46.1 µM), inactives show at the top dose activity, negative = toxicity, usual class: cytotoxic; 360,000 compounds, 2% hits; AID 686971, 2013;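 further: 0% = DMSO wells and -100% = cell-free medium wells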
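Cytotoxicity counter-line: IDH1KD HT-1080, 48 h, CellTiter-Glo. Curves classed by r2, magnitude and activity.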
KB-V1 cytotox = qHTS assay for MDR1-selective chemotherapeutics: Primary screen using the drug-selected MDR subline cells KB-V1; KB-V1 MDR cells viability, CellTiter-Glo, 72 h; Potency, µM (doses to about 46.1 µM), most hits filed as cytotoxic; 400,000 compounds, 3.4% hits; further: on the % scale 0 is the no-effect control and ±100 the full control effect; nearly all actives have a fitted effect of over 60% in size
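Drug-selected KB-V1 cells, grown in DMEM lacking phenol red with 10% FBS, receive compound titrations; after three days at 37 degrees C, surviving cell ATP is quantified by CellTiter-Glo luminescence and responses normalized and curve-fitted.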
S2 tox = Viability Counterscreen for Primary qHTS for Inhibitors of ATXN expression; S2 cells (HEK-293 line with an ATXN2-luciferase reporter) viability, CellTiter-Fluor protease fluorescence, 24 h; Potency, µM (doses to about 56.7 µM), actives largely listed as cytotoxic; 400,000 compounds, 0.49% hits; AID 651635, 2014; further: nearly all actives have a fitted effect of over 40% in size
HT1080NT lethal = qHTS for induction of synthetic lethality in tumor cells producing 2HG: qHTS for the HT-1080-NT fibrosarcoma cell line. Potency, µM (titrated, usually from 46.1 µM), without a hit: top-dose activity, negative = less viability, usual class: cytotoxic. 360,000 compounds, 1.6% hits. HT-1080-NT fibrosarcoma viability, CellTiter-Glo ATP luminescence, 48 h;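 further: NT is the 2HG producing partner of a matched IDH1 knockdown line; 0% = DMSO-treated cells and -100% = media-only wells without cells; nearly all actives have a fitted effect of over 55% in size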
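A 48-hour cytotoxicity screen used HT-1080-NT cells plated 2 hours before compound delivery. ATP-based CellTiter-Glo luminescence measured viability, normalized to DMSO and no-cell controls.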
ATXN2 expr inh = Primary qHTS for Inhibitors of ATXN expression | HEK-293 ATXN2-luciferase reporter, luminescence, 24 h | Potency, µM (titrated, usually from 57 µM), inactives show at the top dose activity change, negative = inhibition, usual class: inhibitors | 360,000 compounds, 0.72% hits; further: on the % scale 0 is the no-effect control and ±100 the full control effect; nearly all actives have a fitted effect of over 55% in size
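ATXN2-luciferase reporter cells (luciferase flanked by upstream and downstream ATXN2 gene portions) were treated 24 h at 37 °C with compounds at up to 57 uM. SteadyGlo luminescence gave expression; GF-AFC fluorescence gave viability.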
KB-3-1 cytotox = qHTS assay for MDR1-selective chemotherapeutics: Primary screen using the parental adenocarcinoma cell KB-3-1; KB-3-1 viability, CellTiter-Glo ATP luminescence, 72 h; Potency, µM (series often up to 46.1 µM), usual class: cytotoxic; 400,000 compounds, 1.4% hits; further: on the % scale 0 is the no-effect control and ±100 the full control effect; nearly all actives have a fitted effect of over 60% in size
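Luminescent ATP read-out (CellTiter-Glo) measures survival of drug-naive KB-3-1 cells after 72 h compound exposure at 37 °C. Titration series was screened from lowest to highest concentration, with DMSO vehicle plates as background controls.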
The depositor's hits bear a star. The list is not random: actives were taken first. Their share in the collection is about 6.2%. The call rests on the fitted dose curve; in most records, active means well fitted curve in the direction sought with a large enough effect; inconclusive means small, poorly fitted or top-dose-only effect, or another doubt; inactive means no such curve, though single readings can be large; an effect the other way counts as inactive or inconclusive. Potency means the concentration at half of the fitted maximal effect.

How did Cn1c(SCC2CCCO2)nnc1C1CCN(Cc2ccco2)CC1 (stereo not given) do in these assays?
S2 tox: inactive

How did Cc1ccc(-c2nc(S(=O)(=O)c3ccc(C)cc3)c(N3CCCCC3)o2)cc1 do in these assays?
KB-V1 cytotox: inactive; S2 tox: inactive; ATXN2 expr inh: -0.5%; KB-3-1 cytotox: inactive

What do the screens show for `Cc1ccc(S(=O)(=O)Nc2cc3c(C(=O)OCc4ccccc4)c(C)oc3c3ccccc23)c(C)c1`?
KB-V1 cytotox: inactive; S2 tox: inactive; ATXN2 expr inh: 8.6%; KB-3-1 cytotox: inactive

Results for CCOC(=O)c1c(C)c(-c2ccccc2)n(CC(=O)Nc2cccc(F)c2)c1C ?
KB-V1 cytotox: inactive; S2 tox: inactive; ATXN2 expr inh: 1.0%; KB-3-1 cytotox: inactive

What do the screens show for `COc1ccccc1-n1nnnc1SCC(=O)Nc1ccccn1`?
HT1080 IDH1KD tx: 7.2%; KB-V1 cytotox: 16.4µM*; S2 tox: inactive; HT1080NT lethal: 6.0%; ATXN2 expr inh: 2.9%; KB-3-1 cytotox: inactive

Results for COc1ccc(-c2nnc(SCc3c(C)noc3C)n2N)cc1OC ?
HT1080 IDH1KD tx: -3.5%; KB-V1 cytotox: 7.31µM*; S2 tox: inactive; HT1080NT lethal: 1.4%; ATXN2 expr inh: 3.9%; KB-3-1 cytotox: inactive

What do the screens show for `COc1ccccc1CNC(=O)C(=O)NCC(c1ccc2c(c1)OCO2)N1CCOCC1` (stereo not given)?
KB-V1 cytotox: inactive; S2 tox: inactive; ATXN2 expr inh: 4.7%; KB-3-1 cytotox: inactive

How did COC(=O)c1sccc1S(=O)(=O)N1CCC(n2c(CC3CCCC3)nc3cccnc32)CC1 do in these assays?
S2 tox: inactive

Results for O=C1OCC2=C1C(c1ccc3c(c1)OCO3)Sc1ccccc1N2 (stereo not given) ?
HT1080 IDH1KD tx: -22.8%; KB-V1 cytotox: inactive; S2 tox: inactive; HT1080NT lethal: -3.2%; ATXN2 expr inh: -9.8%; KB-3-1 cytotox: inactive

Results for Fc1ccc(CSc2ncnc3c2ncn3C2CCCCO2)cc1 (stereo not given) ?
HT1080 IDH1KD tx: 24.4%; KB-V1 cytotox: 20.6µM*; S2 tox: inactive; HT1080NT lethal: 19.9%; ATXN2 expr inh: 55.4%; KB-3-1 cytotox: inactive

How did O=C(COc1ccc(Br)cc1CNC1CCCCC1)NCCc1ccccc1 do in these assays?
HT1080 IDH1KD tx: 18.4µM*; KB-V1 cytotox: inconclusive; S2 tox: inconclusive; HT1080NT lethal: 23.1µM*; ATXN2 expr inh: -38.9%; KB-3-1 cytotox: inconclusive

How did CC1CCCCC1NC(=O)CCCn1c(=S)[nH]c2ccccc2c1=O (stereo not given) do in these assays?
HT1080 IDH1KD tx: -22.8%; KB-V1 cytotox: inactive; S2 tox: inactive; HT1080NT lethal: -6.0%; ATXN2 expr inh: -8.6%; KB-3-1 cytotox: inactive

Results for CC(=O)c1ccc(NC(=O)CCCN2C(=O)/C(=C/C(C)=C/c3ccccc3)SC2=S)cc1 ?
HT1080 IDH1KD tx: 0.5%; KB-V1 cytotox: 18.4µM*; HT1080NT lethal: 6.0%; ATXN2 expr inh: 11.5%; KB-3-1 cytotox: inconclusive

How did CCCC(=O)NC(=S)Nc1cccc(Cl)c1N1CCCCC1 do in these assays?
HT1080 IDH1KD tx: 10µM*; KB-V1 cytotox: 18.4µM*; S2 tox: inconclusive; HT1080NT lethal: 5.01µM*; ATXN2 expr inh: inconclusive; KB-3-1 cytotox: inconclusive

How did Cc1cccc2sc(NNC(=O)c3ccc(S(=O)(=O)N4CC(C)CC(C)C4)cc3)nc12 (stereo not given) do in these assays?
HT1080 IDH1KD tx: 16.4µM*; KB-V1 cytotox: inactive; S2 tox: inactive; HT1080NT lethal: inconclusive; ATXN2 expr inh: inconclusive; KB-3-1 cytotox: inconclusive

Results for CCOc1cc(S(=O)(=O)NCc2ccccc2)c(OCC)cc1-n1cnnn1 ?
HT1080 IDH1KD tx: -5.7%; KB-V1 cytotox: inactive; S2 tox: inactive; HT1080NT lethal: -0.3%; ATXN2 expr inh: 0.7%; KB-3-1 cytotox: inactive

Results for COc1ccc(C2CC(=O)N(CC(=O)Nc3ccc(C(C)=O)cc3)c3ccccc3S2)cc1OC (stereo not given) ?
KB-V1 cytotox: inconclusive; S2 tox: inconclusive; ATXN2 expr inh: inconclusive; KB-3-1 cytotox: inactive

How did COc1ccc(C)cc1-n1c(=O)c2ccccc2c2ccccc2c1=O do in these assays?
HT1080 IDH1KD tx: -12.0%; KB-V1 cytotox: inactive; S2 tox: inactive; HT1080NT lethal: -5.2%; ATXN2 expr inh: -29.9%; KB-3-1 cytotox: inactive

What do the screens show for `Cc1ccc(S(=O)(=O)Nc2ccccc2NS(=O)(=O)c2ccc(C)cc2)cc1`?
HT1080 IDH1KD tx: -20.6%; KB-V1 cytotox: 20.6µM*; S2 tox: inactive; HT1080NT lethal: -29.9%; ATXN2 expr inh: -7.8%; KB-3-1 cytotox: inconclusive

Results for NNC(=O)c1ccc(N2CCc3ccccc32)c([N+](=O)[O-])c1 ?
HT1080 IDH1KD tx: -11.0%; KB-V1 cytotox: inactive; S2 tox: inconclusive; HT1080NT lethal: -17.0%; ATXN2 expr inh: -33.3%; KB-3-1 cytotox: inactive

How did Cn1c(CCCNC(=O)c2ccccc2)nc2ccccc21 do in these assays?
HT1080 IDH1KD tx: 15.0%; KB-V1 cytotox: inactive; S2 tox: inactive; HT1080NT lethal: 7.2%; ATXN2 expr inh: 1.5%; KB-3-1 cytotox: inactive

How did CC1=Nc2cc(C(=O)NCCc3ccc(Cl)cc3)ccc2Sc2c(C)ccc(C)c21 do in these assays?
KB-V1 cytotox: 1.64µM*; S2 tox: inconclusive; ATXN2 expr inh: 11.4%; KB-3-1 cytotox: 2.59µM*

How did COc1ccc(CCNC(=O)c2cc(-c3ccco3)on2)cc1OC do in these assays?
HT1080 IDH1KD tx: -18.3%; KB-V1 cytotox: 18.4µM*; S2 tox: inactive; HT1080NT lethal: -20.5%; ATXN2 expr inh: -20.6%; KB-3-1 cytotox: 9.2µM*

Results for COc1cc(/C=C/c2cc[n+](C)cc2)ccc1OCC(=O)Nc1ccc(Cl)c(Cl)c1 ?
HT1080 IDH1KD tx: 23.1µM*; KB-V1 cytotox: inactive; S2 tox: inactive; HT1080NT lethal: inconclusive; ATXN2 expr inh: -11.9%; KB-3-1 cytotox: inconclusive

What do the screens show for `CSc1cccc(NC(=O)c2ccc3c(c2)CCCN3S(C)(=O)=O)c1`?
KB-V1 cytotox: inconclusive; S2 tox: inconclusive; ATXN2 expr inh: inconclusive; KB-3-1 cytotox: inactive

What do the screens show for `O=C(c1ccc([N+](=O)[O-])o1)N1CCc2ccccc2C1`?
HT1080 IDH1KD tx: -21.8%; KB-V1 cytotox: inconclusive; S2 tox: inactive; HT1080NT lethal: -1.9%; KB-3-1 cytotox: inactive

Screening results deposited in PubChem BioAssay by National Center for Advancing Translational Sciences (NCATS).
